GAA850 FXN act = FXN promoter activators, primary screen, cell-based, luciferase luminescence, HEK293 lucGAA850; HEK293 lucGAA850 FXN promoter luciferase reporter, 24 h; percent of 10 µM SAHA response; activation, % at 6 µM; 360,000 compounds, 0.56% hits;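 active = activation above the average of all compounds screened plus 3 SD, cutoff fixed separately per campaign, cut at about 7.5% in these data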;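 note: 0% = DMSO wells and 100% = 10 µM SAHA wells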
AHR activator = AHR activators, primary screen, cell-based, luminescence, luciferase reporter, human; Aryl hydrocarbon receptor (Homo sapiens), P35869; AHR-responsive luciferase reporter cells; activation, % at 5 µM; 320,000 compounds, 2.5% hits; in the data active = activation above about 47%;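 note: 0% = vehicle wells and 100% = reference agonist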
HSF-1 act = HSF-1 activators, primary screen, NIH3T3-HGL cells, MG132 stress, luminescence, single point. NIH3T3-HGL HSF-1 luciferase reporter, 8 h; 100% = twice DMSO control signal. activation, % at 9 µM. 300,000 compounds, 1.7% hits;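 active = mean replicate activation of at least 50% with a set share of replicates each reaching 50%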;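 note: 0% = median of the neutral control wells and 100% = twice that signal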
HSF1 inhib = HSF1 inhibitors in luciferase reporter cells, primary screen, cell-based, NIH3T3, luminescence | NIH3T3-HGL HSE-luciferase, MG132-induced, luminescence 8 h; active compounds read low | activity change, negative = inhibition, % at 7.5 µM (by protocol) | 300,000 compounds, 0.77% hits | AID 2098, 2009;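 active = more than half of replicate wells show activity change below -50%, luminescence cut by over half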;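 note: luciferase reports HSF-1 transcriptional activity via heat shock element; 0% = median of DMSO wells and -100% = zero luminescence signal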
AHR act confirm = AHR activators, confirmation, cell-based, luminescence, luciferase reporter, human | human cells, AHR-responsive luciferase reporter | 2,300 compounds, 87% hits | activation, % at 9 µM | shares compounds with AHR activator | AID 2845, 2010; in the data active = activation above about 49%;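 note: HepG2 hepatoma cells carrying a DRE-driven firefly luciferase reporter; 0% = vehicle wells and 100% = reference agonist wells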
PXR counter = human PXR activators, counter-screen for AHR activator project, cell-based, luciferase luminescence | shares compounds with AHR activator | cell-based PXR reporter | activation, % at 11.6 µM | 2,300 compounds, 88% hits; in the data active = activation above about 11%;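 note: human hepatoma DPX-2 cells expressing full-length human PXR; 0% = DMSO and 100% = reference agonist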
Target sequence (O75469 whole entry, looked up): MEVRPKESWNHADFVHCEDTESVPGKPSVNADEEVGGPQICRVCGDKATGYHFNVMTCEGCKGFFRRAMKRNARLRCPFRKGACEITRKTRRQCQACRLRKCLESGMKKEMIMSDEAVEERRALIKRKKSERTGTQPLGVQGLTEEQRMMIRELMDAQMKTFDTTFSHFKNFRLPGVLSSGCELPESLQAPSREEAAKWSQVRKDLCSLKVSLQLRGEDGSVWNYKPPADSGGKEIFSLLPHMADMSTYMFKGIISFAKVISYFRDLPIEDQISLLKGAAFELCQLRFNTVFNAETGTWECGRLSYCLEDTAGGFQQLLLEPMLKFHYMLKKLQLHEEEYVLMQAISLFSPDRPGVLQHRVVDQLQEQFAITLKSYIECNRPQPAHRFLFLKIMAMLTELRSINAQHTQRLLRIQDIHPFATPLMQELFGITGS
An asterisk follows results filed as active. This is a sample that favours compounds with a hit; in the whole collection about 4.6% have one here.

Screening O=C(Nc1cccc(C(=O)O)c1)Nc1ccc2c(c1)OCO2 returned GAA850 FXN act 3.8, AHR activator -5.7, HSF-1 act -60.0 and HSF1 inhib inconclusive.
COc1ccccc1NC(=O)c1cc(=O)[nH]c2ccccc12 was read as GAA850 FXN act -1.9, AHR activator 80.2*, HSF-1 act -18.6, HSF1 inhib -0.4, AHR act confirm 92.0* and PXR counter 15.6*.
For O=c1nc2sc3ccccc3n2c(=O)n1-c1cccc(Cl)c1 the results were GAA850 FXN act 5.1, AHR activator 80.8*, HSF-1 act 28.4, HSF1 inhib 15.8, AHR act confirm 115.0* and PXR counter 33.2*.
S=c1[nH]c(-c2ccccc2)cn1-c1ccccc1 was read as GAA850 FXN act 3.0, AHR activator 36.0, HSF-1 act 42.4 and HSF1 inhib 30.8.
For COC(=O)c1cc(S(=O)(=O)NCC(C)c2ccccc2)c[nH]1 (stereo unspecified) the results were GAA850 FXN act -3.4.
Screening Cc1nnc(N/N=C/c2ccc(-c3ccccc3F)o2)n1N returned GAA850 FXN act 2.8, AHR activator 109.0*, HSF-1 act 36.8, HSF1 inhib 27.0, AHR act confirm 74.6* and PXR counter 24.2*.
For COc1ccccc1-c1cn(-c2ccccc2)c(=S)[nH]1 the results were GAA850 FXN act 0.3, AHR activator 112.0*, HSF-1 act -3.8, HSF1 inhib 1.8, AHR act confirm 108.7* and PXR counter 105.1*.
Screening c1ccc(-c2c3ccccc3nc3[nH]c4ccccc4c23)cc1 returned GAA850 FXN act 1.7, AHR activator 102.7*, HSF-1 act -3.6, HSF1 inhib -2.7, AHR act confirm 67.8* and PXR counter 31.5*.
`CCC(C)C(=O)Nc1nc(C)c(-c2csc(Nc3cc(Cl)ccc3OC)n2)s1` (stereo unspecified) gave GAA850 FXN act 0.7, AHR activator 84.5*, HSF-1 act 4.1, HSF1 inhib -0.8, AHR act confirm 56.4* and PXR counter 30.2*.
For CN(C)S(=O)(=O)Oc1ccsc1C(=O)Nc1ccc(Cl)c(Cl)c1 the results were GAA850 FXN act -1.4, AHR activator 90.3*, HSF-1 act 18.7, HSF1 inhib 1.2, AHR act confirm 121.9* and PXR counter 35.4*.
c1ccc(-c2noc(-c3ccc4c(c3)OCO4)n2)cc1 was read as GAA850 FXN act 5.5, AHR activator 87.5*, HSF-1 act -13.2, HSF1 inhib -20.7, AHR act confirm 15.8 and PXR counter 9.8.
CCn1c2ccccc2c2cc(NC(=O)COc3ccccc3)ccc21 was read as GAA850 FXN act 0.8, AHR activator 100.3*, HSF-1 act 1.2, HSF1 inhib 2.4, AHR act confirm 88.9* and PXR counter 59.7*.
`O=C(CCn1c(=O)sc2ccccc21)Nc1nc2ccccc2s1` gave GAA850 FXN act 2.1, AHR activator 106.2*, HSF-1 act 32.8, HSF1 inhib 14.5, AHR act confirm 44.2 and PXR counter 97.8*.
`NC(=O)C1CCN(C(c2ccccc2Cl)c2nnnn2CC2CCCO2)CC1` (stereo unspecified) gave GAA850 FXN act 0.7, AHR activator -0.3, HSF-1 act -16.3 and HSF1 inhib -8.7.
c1ccc(-c2nnc3sc(-c4csc5c4CCCC5)nn23)cc1 was read as GAA850 FXN act 6.9, AHR activator 96.7*, HSF-1 act 5.2, HSF1 inhib 7.3, AHR act confirm 136.0* and PXR counter 37.7*.
Cc1ccc2nc(NCc3ccccc3)[nH]c2c1 was read as GAA850 FXN act 0.1, AHR activator 83.6*, HSF-1 act 233.3*, HSF1 inhib 146.4, AHR act confirm 55.4* and PXR counter 207.9*.
`CCOc1ccc2[nH]c(=S)[nH]c2c1` gave GAA850 FXN act 0.3, AHR activator 8.7, HSF-1 act -8.9 and HSF1 inhib -9.7.
For Cc1[nH]c2ccccc2c1N=Nc1c(C)n(C)n(-c2ccccc2)c1=O the results were GAA850 FXN act -2.0, AHR activator 32.0, HSF-1 act 11.5 and HSF1 inhib 14.6.
For CC(C)Oc1cccc(C(=O)NC(=S)Nc2cccnc2)c1 the results were GAA850 FXN act 4.6, AHR activator 7.3, HSF-1 act 38.6 and HSF1 inhib 5.6.
Cc1ccc(C(=O)Nc2nnc(SCC(=O)N3CCCc4ccccc43)s2)cc1 was read as GAA850 FXN act 4.0, AHR activator 10.9, HSF-1 act -13.5 and HSF1 inhib -18.4.
COc1ccc(C(=O)Nn2c(C3CCC3)nc3ccccc3c2=O)c(OC)c1 was read as GAA850 FXN act -3.3 and AHR activator -2.8.
CCn1c(=O)cc(OCC(=O)NCc2ccc(C)o2)c2ccccc21 was read as GAA850 FXN act 0.8, AHR activator 96.1*, HSF-1 act 10.3, HSF1 inhib 9.4, AHR act confirm 45.9 and PXR counter 24.7*.
Screening COc1cccc(-n2cc(-c3ccc(F)cc3)[nH]c2=S)c1 returned GAA850 FXN act 4.8, AHR activator 108.5*, HSF-1 act -12.2, HSF1 inhib -17.8, AHR act confirm 12.4 and PXR counter 51.9*.
COc1ccc(NC2CCCN(C(=O)CCN3CCCC3=O)C2)cc1OC (stereo unspecified) was read as GAA850 FXN act 4.0, AHR activator 5.3, HSF-1 act -8.2 and HSF1 inhib -1.4.
`CCCCNc1c(-c2ccc(OC)c(SC3CCCCC3)c2)nc2cc(C)ccn12` gave GAA850 FXN act 2.8, AHR activator 29.4, HSF-1 act -13.8 and HSF1 inhib 2.0.
`COC(=O)c1c(C(=O)OC)c(-c2ccc(C)cc2)n2c1CS(=O)(=O)C2` gave GAA850 FXN act 0.3, AHR activator 0.5, HSF-1 act -8.5 and HSF1 inhib -12.8.
Screening O=C(Nc1ccn(Cc2ccccc2)n1)c1ccc2c(c1)OCO2 returned GAA850 FXN act 2.2, AHR activator 111.8*, HSF-1 act 21.4, HSF1 inhib 23.6, AHR act confirm 77.0* and PXR counter 42.5*.
For Clc1cc(Cl)c2nc(N3CCCC3)sc2c1 the results were GAA850 FXN act 2.0, AHR activator 88.0*, HSF-1 act 36.6, HSF1 inhib 27.4, AHR act confirm 95.5* and PXR counter 27.8*.
Screening CN(C)c1nc(-c2ccccc2)nnc1C(F)(F)F returned GAA850 FXN act 0.9, AHR activator 96.2*, AHR act confirm 114.2* and PXR counter 25.0*.

High-throughput results (PubChem)
